CRFR2-BP ag – agonists of CRF-BP/CRF-R2 complex, primary screen, cell-based, HEK293, calcium dye fluorescence, uHTS; 0.46% of 350,000 active; activation, % at 13.2 µM; AID 588473, 2011; calcium dye fluorescence (FLIPR); percent of saturating CRF peptide response;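 active means activation of at least 50%, plus an integration ratio under a set limit after plate pattern correction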;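 further: plate controls were neutral control wells without compound for no effect and CRF at EC100 for full effect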
Cardiac RTF inh – cardiac RTF calcium sensitivity inhibitors, primary screen, biochemical, IANBD-TnC fluorescence, EC70 calcium; Troponin I, cardiac muscle (Homo sapiens) + Troponin T, cardiac muscle (Homo sapiens) + …; IANBD-labeled cardiac RTF, Ca2+ fluorescence; inhibition, % at 7.15 µM; 0.12% of 340,000 active; AID 493244, 2011;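 active means inhibition above the mean inhibition of all tested compounds plus 3 SD, cut at about 17% in these data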;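 further: assay run at fixed EC70 calcium of 1.6 mM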
IDE cell activ – human IDE activators in live cells, primary screen, fluorescence polarization, HEK cells, FAbeta-B substrate. 0.073% of 340,000 active. FAbeta-B cleavage; 0% vehicle, 100% cell-free pure enzyme wells. AID 493087, 2011. activation, % at 5.96 µM. Insulin-degrading enzyme (Homo sapiens), P14735;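 active means activation above the mean of all tested compounds plus 3 SD, set per screening campaign, cut at about 17% in these data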
cardiac RTF act – cardiac RTF calcium sensitivity activators, primary screen, biochemical, IANBD-TnC fluorescence, EC20 calcium | Troponin I, cardiac muscle (Homo sapiens) + Troponin T, cardiac muscle (Homo sapiens) + … | IANBD-labeled TnC RTF fluorescence at EC20 calcium; 0% EC20 calcium, 100% full calcium | activation, % at 7.2 µM | 0.24% of 340,000 active;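 active means activation above the mean over all tested compounds plus 3 SD, cut at about 30% in these data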;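 further: rise in fluorescence read as greater calcium sensitivity of cardiac thin filaments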
CRFBP-R2 block – antagonists of CRF-BP/CRF-R2 complex, primary screen, cell-based, HEK293, calcium dye fluorescence, uHTS; CRF-induced calcium fluorescence; inhibition, % at 11.8 µM; 0.59% of 350,000 active; AID 588475, 2011;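 active means inhibition of the ligand-induced calcium signal above about 50% at the single tested concentration, limit read from the data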
IDE cell inh – human IDE inhibitors in live cells, primary screen, fluorescence polarization, HEK cells, FAbetaB substrate. Insulin-degrading enzyme (Homo sapiens), P14735. FAbetaB cleavage. 0.41% of 320,000 active. inhibition, % at 5.59 µM. AID 434962, 2010;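 active means percent inhibition above the average of all tested compounds plus 3 SD, set per screening campaign, cut at about 16% in these data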;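 further: IDE supplied by intact live HEK cells; FP after avidin binding of uncleaved biotin substrate so inhibition keeps polarization high; 0% = DMSO wells and 100% = 60 µM reference IDE inhibitor Ii1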
Numbers without * were called inactive; · = not tested or not shown; ! = not active in a repeat. Only some compounds are listed: those with a hit (about 1.5% of all), similar ones and a draw of the others.

SMILES | CRFR2-BP ag | Cardiac RTF inh | IDE cell activ | cardiac RTF act | CRFBP-R2 block | IDE cell inh
O=c1c([N+](=O)[O-])c(NC2CCCCC2)c2ccccc2n1-c1ccccc1 | -4 | -2 | 1 | 12 | 57* | 0
CC(C)[C@H](NC(=O)N1c2ccccc2NC(=O)[C@@H]1C(C)C)C(=O)N1CCC(C(=O)O)CC1 | 0 | -1 | 16 | -2 | -14 | -6
COc1ccc(NC(C)=[N+](C)CCNS(=O)(=O)c2ccc(Cl)cc2)cc1 | 1 | -8 | -1 | -5 | 6 | 1
Cc1ccc(N(C(=O)Cn2nnc(-c3ccccc3F)n2)C(C(=O)NC2CCCC2)c2ccncc2)cc1 (stereo unspecified) | 0 | -9 | 2 | 1 | 51* | 3
CN(C)CCNC(=O)c1sc2nc(-c3ccccc3)cc(C(F)(F)F)c2c1N | 24 | -7 | -4 | -1 | -32 | 4
Cc1c(C(=O)/C=C/N(C)C)nnn1-c1ccc(Cl)cc1C#N | 4 | -9 | 6 | 4 | 3 | 3
OC(CNCCC1C=Nc2ccccc21)Cn1c2ccc(Cl)cc2c2cc(Cl)ccc21 (stereo unspecified) | 0 | 7 | 19* | -25 | -32 | -7
CC1(C)N=C(N)N=C(N)N1c1cccc(C#N)c1 | -2 | -16 | 1 | 1 | -9 | ·
COc1ccc(Cl)cc1C(=O)NNC(=O)COC(=O)c1cccs1 | -1 | 4 | -1 | 1 | 104* | -6
COc1ccc(N2CCN(S(=O)(=O)c3c(C(=O)N4CCOCC4)c(C)n(C)c3C)CC2)cc1 | 1 | -2 | 2 | 4 | -5 | -1
C=CCOc1ccc(C2/C(=C(\O)c3ccc4c(c3)CC(C)O4)C(=O)C(=O)N2CCN2CCOCC2)cc1OCC (stereo unspecified) | 3 | -3 | -1 | 1 | -17 | 1
O=C(O)CN1C(=O)/C(=C/C=C/c2ccccc2)SC1=S | 3 | -5 | 3 | -4 | 1 | 3
Cc1nn(S(=O)(=O)c2cccs2)c(C)c1Sc1ccc([N+](=O)[O-])cc1 | 1 | -8 | 3 | 1 | 58* | 1
O=C(O)c1cccc(N/N=C/c2cc(Br)cc(Br)c2O)c1 | 4 | 7 | 5 | -6 | 64* | -4
Cc1cn(CC(=O)N2CCN(c3ccccn3)CC2)c(=O)[nH]c1=O | 1 | -2 | 1 | 2 | 96* | ·
CC(=O)n1c(=O)oc2ccccc21 | -1 | -5 | 5 | 1 | 15 | 4
O=C1S/C(=C/c2ccccc2)C(=O)N1CC(O)Cn1c2ccccc2c2ccccc21 (stereo unspecified) | 1 | -1 | -10 | 12 | -26 | 7
COCCN(C(=O)COc1ccccc1C#N)c1c(N)n(Cc2ccccc2)c(=O)[nH]c1=O | -1 | -4 | 1 | -6 | 6 | -1
COc1ccc(NC(=O)/C(Cl)=C(/Cl)S(=O)Cc2ccc(Cl)cc2)cn1 (stereo unspecified) | 88* | -5 | -15 | -3 | -53 | ·
CCN1C(Nc2ccccc2)=NC[C@@H]1CC(C)C | 1 | 2 | 7 | 7 | -3 | -5
Cc1cccc(CCN2C(Nc3ccccc3)=NC[C@@H]2CC(C)C)c1 | 111* | -9 | 6 | 0 | 21 | 2
O=C(Nc1ccccc1)c1ccccc1OCc1cccc([N+](=O)[O-])c1 | 0 | -9 | 2 | -3 | 53* | 9
CC1=C(C(=O)N2CCOCC2)CC(CC(=O)NCCN2CCOCC2)C(=O)N1Cc1ccccc1 (stereo unspecified) | -1 | · | · | · | -3 | ·
Cc1nnc2n(Cc3ccccc3)c(=O)c3c4c(sc3n12)COC(C)(C)C4 | -2 | -5 | -6 | -5 | 87* | -3
O=C(Nc1ccccc1Cl)N1CCN(c2ccc3nnc(-c4ccccc4)n3n2)CC1 | -1 | -6 | -14 | 2 | -9 | 8
SMILES | CRFR2-BP ag | Cardiac RTF inh | IDE cell activ | cardiac RTF act | CRFBP-R2 block | IDE cell inh
CSc1ccc(S(=O)(=O)NCC(=O)OCC(=O)N(Cc2ccccc2)C(C)C)cc1[N+](=O)[O-] | 1 | -9 | 4 | -8 | 56* | 1
Cc1ccc(-n2c3nc(=O)[nH]c(=O)c-3cc3cc([N+](=O)[O-])ccc32)cc1C | 58* | 2 | -3 | -1 | -73 | -4
Cc1ccccc1CNC(=O)c1ccccc1N | 0 | 0 | 1 | 2 | 55* | 5
O=C(COc1ncnc2ccccc12)Nc1ccc(S(=O)(=O)N2CCOCC2)cc1 | 1 | 0 | 6 | -2 | -11 | 2
CC(=O)CC(=O)Nc1ncccn1 | 0 | 7 | 4 | -1 | 11 | 2
Cc1ccc(C(=O)NC(=S)NNC(=O)c2ccccc2O)cc1 | 90* | -8 | 7 | -6 | 12 | -7
COc1ccc(-n2c(O)c(C=Nc3ccccc3)c3ccccc3c2=O)cc1 | 4 | -5 | 2 | -2 | -6 | 2
CC1(c2ccc(OC(F)F)cc2)NC(=O)N(CC(=O)Nc2ccc3c(c2)OCO3)C1=O (stereo unspecified) | 122* | 1 | -5 | 2 | -56 | -3
COc1cc(/C=C2\SC(c3ccc(C)cc3)=NC2=O)ccc1O | 50* | -11 | -11 | 2 | -120 | 8
O=C(COC(=O)C1(c2ccc(F)cc2)CCCC1)NCc1ccc2c(c1)OCO2 | -1 | -19 | 1 | 0 | 62* | -3
CCOc1ccc(-c2nn(-c3ccccc3)cc2/C=C2\SC(=S)N(C3CCS(=O)(=O)C3)C2=O)cc1 (stereo unspecified) | 115* | -6 | 4 | 3 | -122 | -4
O=C(O)c1ccc2oc(=O)c(S(=O)(=O)c3ccc(F)cc3)cc2c1 | 6 | -1 | 3 | -2 | -22 | -3
N#Cc1c(N)nc(SC2CCCCC2=O)c(C#N)c1-c1ccco1 (stereo unspecified) | 1 | -5 | -3 | -5 | 106* | 4
CCCC1=NN2C(=N)/C(=C\c3cc(C)n(-c4cc(C)cc(C)c4)c3C)C(=O)N=C2S1 | 51* | -8 | -1 | -10 | -60 | 1
CCCCn1c(NC(=O)c2ccccc2)nc2ccccc21 | 2 | 4 | 8 | -3 | -33 | -7
O=C(CSc1ccccc1)NN1C(=O)c2ccccc2C1=O | -2 | -6 | 6 | -5 | 122* | -2
O=C(Nc1ccc(O)cc1)c1cccc(Oc2ccc([N+](=O)[O-])cc2)c1 | 0 | 4 | 5 | -3 | 57* | -1

Assay outcomes as filed in PubChem BioAssay.
